# Screening data as filed in PubChem.
# TDP1 cell noCPT: qHTS for Inhibitors of human tyrosyl-DNA phosphodiesterase 1 (TDP1): qHTS in cells in absence of CPT; DT40 Tdp1-/- hTDP1 cells, no CPT, ATP luminescence, 48 h; Potency, µM (titrated, usually from 46.2 µM), inactives show at the highest dose activity change, negative = growth inhibition, hits mostly inhibitors; 420,000 tested, 15% active; AID 686978, 2013; note: potency is the fitted concentration of half-maximal effect; nearly all actives have a fitted effect of over 55% in size
#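 Cells were dispensed at 400 per well, compounds added by pin tool, plates incubated ≥48 hr at 37 °C, then CellTiter-Glo added for 30 min at room temperature before luminescence reading. Line: DT40 Tdp1-/- complemented with hTDP1; camptothecin omitted.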
# HT1080-NT tox: kills 2HG-producing HT-1080-NT fibrosarcoma cells; HT-1080-NT fibrosarcoma viability, CellTiter-Glo ATP luminescence, 48 h; Potency, µM (doses to about 46.1 µM), without a hit: top-dose activity, negative = less viability, usual class: cytotoxic; 360,000 tested, 1.6% active; AID 686970;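 note: NT is the 2HG producing partner of a matched IDH1 knockdown line; potency is the fitted concentration of half-maximal effect; 0% = DMSO-treated cells and -100% = media-only wells without cells; nearly all actives have a fitted effect of over 55% in size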
#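 Fibrosarcoma NT cells, 750 per well in 5% FBS RPMI, were exposed to compound for 48 hours. Viability: CellTiter-Glo luminescence.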
# DT40 TDP1 CPT: DT40-hTDP1 cell growth loss with CPT. chicken DT40 Tdp1-/-;hTDP1 cells + 20 nM CPT, ATP luminescence, 48 h. Potency, µM (top dose mostly 46.2 µM), without a hit: top-dose activity change, negative = growth inhibition, usual class: inhibitors. 420,000 tested, 12% active. AID 686979; note: potency is the fitted concentration of half-maximal effect; nearly all actives have a fitted effect of over 55% in size
#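 Chicken DT40 Tdp1-/- cells stably complemented with human TDP1 were seeded at 400 cells/well in medium containing 20 nM camptothecin, exposed to pin-transferred compounds, and grown at 37 °C for at least 48 hr. Viability was read as ATP luminescence.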
# IL-1B inflam inh: blocks inflammasome-driven IL-1 beta release | activity change, % at 57.5 µM | AID 743279 | THP-1 LPS/ATP IL-1B secretion, AlphaLISA, 16 h; hits give low values | 360,000 tested, 4.7% active; in the data active = activity change below about -50%; inconclusive = mostly about -30% to -49%
#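 THP-1 cells pretreated 1 hr with compounds (up to 57.5 uM final), then stimulated with LPS (250 ng/mL final) plus ATP (1.25 mM final); secreted IL-1B measured by AlphaLISA after 16 hr, decreased signal indicating inhibition.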
# HT1080 IDH1KD tx: HT-1080 IDH1 knockdown cell toxicity (counter line); HT-1080 IDH1 knockdown viability, ATP luminescence, 48 h; Potency, µM (highest dose often 46.1 µM), for inactives: at the top dose activity, negative = toxicity, hits mostly cytotoxic; 360,000 tested, 2% active; AID 686971;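 note: potency is the fitted concentration of half-maximal effect; 0% = DMSO wells and -100% = cell-free medium wells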
#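 Viability of IDH1-knockdown HT-1080 fibrosarcoma cells was assessed by CellTiter-Glo after 48 h at 37 °C with titrated compound; concentration-effect curves were classified by fit quality and response size.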
# * marks the source's active call; other numbers are inactive results; ? = inconclusive; . = no result given; [ ] = remark or other dose. Sampled rows, rich in hits. Any-hit rate of the full collection: about 19%. Unless noted, calls come from the whole dose curve; as a rule, active = well fitted curve in the direction sought with a large enough effect; inconclusive = small, poorly fitted or top-dose-only effect, or another doubt; inactive = no such curve, though single readings can be large; an effect the other way counts as inactive or inconclusive. Unless noted, % is set by controls: 0 for no effect and ±100 for the full control effect.
SMILES,TDP1 cell noCPT,HT1080-NT tox,DT40 TDP1 CPT,IL-1B inflam inh,HT1080 IDH1KD tx
CCOC(=O)C1(Cc2cccc(Cl)c2)CCCN(C(=O)c2cc(C(C)C)nn2C)C1 (stereo not given),?,-3%,15µM*,?,-6%
CC1CCc2c(sc3nc(C(C)(C)C)nc(N4CCN(C(=O)CCl)CC4)c23)C1 (stereo not given),2.6µM*,12µM*,1.8µM*,-95*,4.6µM*
CCOc1ccc(NC(=O)CN(C)C(=O)c2cc3c(s2)CCCCC3)cc1OCC,?,4%,2%,-12,-5%
COC(=O)CC1(C(=O)OC)Oc2ccc(Br)cc2C(=O)N1c1cccc(Cl)c1Cl (stereo not given),6.5µM*,21µM*,3.7µM*,19,?
CC(=O)[C@@H]1[C@H]2[C@H](C(=O)[C@H]3OC[C@@H]2O3)[C@H]2C=Cc3ccccc3N21,21µM*,.,?,.,.
CCC(C)Nc1c2c(nc3c(-c4ccccc4)c(C)nn13)CCC2 (stereo not given),?,-19%,?,?,?
O=C(Nc1nnc(-c2cccs2)o1)c1cc(-c2ccccc2)nc2ccccc12,15µM*,?,13µM*,82,?
CN(C)Cc1ccccc1-c1ccc2ncnc(N3CCOCC3)c2c1,21µM*,.,?,.,.
CC(=O)c1c(C)[nH]c(C(=O)OCc2nc3ccsc3c(=O)[nH]2)c1C,-25%,8%,?,18,1%
Cc1ccc(C(=O)N2CCN(c3ccc([N+](=O)[O-])cc3)CC2)o1,?,-8%,?,-22,-12%
CN1CCN(C2=Cc3ccc(Cl)cc3Sc3ccc(F)cc32)CC1,21µM*,?,23µM*,-71*,?
CCN(CC)S(=O)(=O)c1ccc(OC)c(NC(=O)c2cc(=O)[nH]c3ccccc23)c1,?,8%,1%,10,8%
Cc1ccccc1C1(CC(=O)N2CC3(C)CC2CC(C)(C)C3)CC(=O)N(Cc2cccnc2)C1=O (stereo not given),21µM*,.,-14%[9.04 µM],.,.
O=C(Cc1cn2ccsc2n1)Nc1nc2c(s1)CCCC2,-19%,1%,0%,-3,-12%
CC(=O)Nc1ccc2c(c1)[nH]c(=O)c1ccccc12,?,5%,0.82µM*,-14,-1%
O=C(c1cc(S(=O)(=O)N2CCCCC2)ccc1Cl)N1CCOCC1,-26%,8%,11%,-6,6%
CCOC(=O)C1(CCOc2ccccc2)CCN(Cc2cccc3c2OCO3)CC1,15µM*,21µM*,23µM*,-84*,?
O=C(NNC(=O)c1ccccc1Cl)c1cccs1,-8%,20%,-5%,-8,21%
COc1cc(OC)cc(C(=O)NC2CCN(CCCOc3ccccc3)CC2)c1,-1%,-7%,-6%,-52*,-5%
Cc1ccc(C(=O)NC(=S)NNC(=O)c2ccc([N+](=O)[O-])cc2)cc1,15µM*,-10%,?,52,-4%
NC(=O)NNc1cccc(Cl)n1,8%,3%,15%,29,5%
COc1ccc(CN2CC(=O)N(c3ccc(Cl)cc3)C2=S)cc1OC,?,-10%,?,?,-13%
C=CCSc1nnc2n(CCc3ccccc3)c(=O)c3c4c(sc3n12)COC(C)(C)C4,?,0%,23µM*,-12,0%
Cc1ccc(OCC(=O)N/N=C\c2cccn2C)c([N+](=O)[O-])c1,?,-11%,4%,-2,5%
Cc1cc(NC(=O)CS(=O)(=O)c2cn(Cc3cccc(Cl)c3)c3ccccc23)no1,21µM*,?,26µM*,-25,?
SMILES,TDP1 cell noCPT,HT1080-NT tox,DT40 TDP1 CPT,IL-1B inflam inh,HT1080 IDH1KD tx
O=S(=O)(CCc1ccncc1)c1ccc(Cl)cc1,?,7%,-16%,24,-11%
CCOC(=O)[C@@H]1[C@H]2COc3cc(OC)ccc3[C@H]2N2C(=O)N(c3ccc(C)cc3)C(=O)[C@@]12C,?,?,?,-18,15%
Oc1cccc(/C=N/Nc2cccc3cccnc23)c1,?,?,?,-75*,?
CC(C)Sc1nnc2n(CCc3ccccc3)c(=O)c3c4c(sc3n12)COC(C)(C)C4,21µM*,7%,23µM*,9,17%
O=C(/C=C/c1ccccn1)c1cc(Br)ccc1O,23µM*,-4%,23µM*,?,11%
CCOC(=O)N1CCc2c(sc3c2c(=O)n(CCc2ccccc2)c(=O)n3CC(=O)Nc2ccccc2C)C1,8.2µM*,.,8.2µM*,.,.
O=C(NCCCN1CCOCC1)c1cc(-c2ccc(F)cc2)no1,-7%,-28%,-26%,26,-14%
O=C(Nc1ccc(F)cc1)c1cccnc1Oc1ccccc1,5%,3%,0%,-12,4%
CC1=NN(C(N)=S)C(=O)C1N=Nc1ccccc1Cl (stereo not given),2.9µM*,-1%,5.8µM*,-7,4%
OCc1ccccc1-c1nc(NCC2CC2)nc2ccsc12,?,5%,?,4,1%
CNC(=O)C1CCN(C(=O)N2CC(C)Oc3ccc(Cl)cc32)CC1 (stereo not given),-21%,.,-1%,.,.
COCCn1c(=O)[nH]c2cc(C(=O)N3CCN(c4cccc(C)c4C)CC3)ccc2c1=O,21µM*,-1%,15µM*,-27,-1%
COCCn1c(C)cc(C(=O)COC(=O)c2c(C)nn(Cc3ccccc3)c2C)c1C,?,-15%,-23%,-16,-2%
NC(=O)C(c1ccc(Br)cc1)c1ccc(C(=O)c2ccccc2)cc1 (stereo not given),15µM*,?,?,-91*,?
O=C(NNc1c(F)c(F)cc(F)c1F)C1CCN(S(=O)(=O)c2ccccc2F)CC1,15%,1%,2%,0,-1%
CS(=O)(=O)c1ccccc1-c1nc(-c2ccc(C(F)(F)F)cc2)no1,16µM*,-5%,?,?,-3%
CN(CC(=O)Nc1ccc(Cl)c(C(F)(F)F)c1)C(=O)CCNC(=O)c1ccco1,?,3%,?,6,2%
